Gal4-VP16 FLuc: Gal4-VP16 reporter inhibition counter-screen. Drosophila S2 Gal4-VP16 UAS-luciferase, luminescence, 20 h. Potency, µM (titrated, usually from 53.6 µM), for the others: at the highest dose activity, negative = inhibition, actives largely listed as inhibitors. 3.5% of 310,000 active. AID 2546;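 note: Gal4-VP16 expression switched on by copper sulfate through the metallothionein promoter; % is set by controls: 0 for no effect and ±100 for the full control effect; nearly all actives have a fitted effect of over 50% in size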
GLP1R ag: activates the human GLP-1 receptor; P43220; HEK293 GLP-1R CRE-luciferase, luminescence, 4-6 h; cells express a hypersensitive GLP-1R form; Potency, µM (doses to about 45.6 µM), inactives show at the highest dose activation, usual class: activators; 0.007% of 380,000 active; AID 624172; note: % of control where 0% means no effect
GLP-1R inv ag: GLP-1 receptor (human) inverse agonism; Potency, µM (top dose mostly 38.3 µM), for inactives: top-dose activity change, negative = inhibition, hits mostly inhibitors; HEK293 GLP-1R CRE-luciferase, luminescence, 24 h; GLP-1R form is constitutively active; 1.6% of 410,000 active; AID 624417; P43220; note: % is set by controls: 0 for no effect and ±100 for the full control effect; nearly all actives have a fitted effect of over 55% in size
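qHTS in 1536-well format: reporter HEK293 cells expressing constitutive GLP-1R activity in DMEM + 10% Nu serum, 24 hr with compounds at 37 deg C, luminescence read after 12 min with detection reagent.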
GLP1R cytotox: cytotoxicity in counter-screen for GLP-1R inverse agonists. HEK293 cAMP-luciferase reporter cells, luminescence, 24 h. 0.13% of 410,000 active. Potency, µM (titrated, usually from 38.3 µM), for the others: at the highest dose activity change, negative = inhibition, most hits filed as inhibitors;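 note: loss of luciferase light is scored as toxicity; % is set by controls: 0 for no effect and ±100 for the full control effect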
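A 23 nL compound transfer followed 12 hours of cell culture at 37 deg C; exposure then lasted 24 hr. Luciferase assay detection reagent was dispensed and plates read for luminescence after a 12 min room-temperature wait.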
RORg inh: blocks mouse ROR gamma transcriptional activity; P51450; Drosophila S2 Gal4-RORgamma UAS-luciferase reporter, 20 h; Potency, µM (doses to about 53.6 µM), inactives show top-dose activity change, negative = inhibition, actives largely listed as inhibitors; 5.4% of 310,000 active; note: % is set by controls: 0 for no effect and ±100 for the full control effect; nearly all actives have a fitted effect of over 60% in size
Target sequence (P51450 whole entry, looked up, the tested form may be a part): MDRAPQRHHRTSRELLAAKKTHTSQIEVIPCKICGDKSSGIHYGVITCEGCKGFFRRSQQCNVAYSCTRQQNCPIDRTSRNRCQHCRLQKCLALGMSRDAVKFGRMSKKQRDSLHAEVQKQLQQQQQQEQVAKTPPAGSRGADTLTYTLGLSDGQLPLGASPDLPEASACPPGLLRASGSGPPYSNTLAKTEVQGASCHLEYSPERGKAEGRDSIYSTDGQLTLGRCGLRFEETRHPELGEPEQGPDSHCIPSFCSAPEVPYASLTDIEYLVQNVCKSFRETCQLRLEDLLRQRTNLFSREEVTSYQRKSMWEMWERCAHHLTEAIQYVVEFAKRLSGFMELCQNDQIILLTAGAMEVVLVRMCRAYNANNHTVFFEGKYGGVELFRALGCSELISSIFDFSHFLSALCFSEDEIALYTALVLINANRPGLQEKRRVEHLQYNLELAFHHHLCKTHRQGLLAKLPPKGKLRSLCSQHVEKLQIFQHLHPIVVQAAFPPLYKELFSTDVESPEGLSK
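Luminescence from a UAS-regulated Photinus luciferase reporter in stably transfected Drosophila Schneider cells is measured; decreased signal marks ROR gamma inhibition. Fusion expression is induced by 700 uM copper sulfate for 20 hr.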
* marks the source's active call; other numbers are inactive results; ? = inconclusive; / = not tested or not shown; [ ] = dose if it differs, or a comment. Most compounds without a hit are left out; they make up all but 5.9% or so of the library. Calls come from the whole dose curve; as a rule, active = well fitted curve in the direction sought with a large enough effect; inconclusive = small, poorly fitted or top-dose-only effect, or another doubt; inactive = no such curve, though single readings can be large; an effect the other way counts as inactive or inconclusive. Potency is the fitted concentration of half-maximal effect.

SMILES | Gal4-VP16 FLuc | GLP1R ag | GLP-1R inv ag | GLP1R cytotox | RORg inh
Cc1cc(C)cc(N2CCn3c2nc2c3c(=O)n(CCc3ccccc3)c(=O)n2C)c1 | / | / | 10% | -10% | /
Cn1c(=NC(=O)c2ccc(S(=O)(=O)N3CCCC3)cc2)sc2cc(F)ccc21 | / | / | 1% | -4% | /
CC(=O)NC(=S)NNC(=O)CCc1ccccc1 | -6% | 2% | -4% | 26% | 34%
COc1ccc(-n2c(SCC(=O)N3CCc4ccccc43)nc3c([nH]c4ccccc43)c2=O)cc1 | / | 8% | 7% | 4% | /
CCOc1cc(NC(=S)NCC(C)C)c(OCC)cc1NC(=O)c1ccco1 | 7.9µM* | 2% | -12% | ? | 5µM*
CCCCNc1nc2c(c(=O)n(Cc3ccc(Cl)c(Cl)c3)c(=O)n2C)n1C | / | -1% | ? | 2% | /
CCCCNC(=S)Nc1ccc(F)cc1 | ? | 7% | -6% | -2% | 13µM*
O=C(COCc1cc(-c2ccc(F)cc2)on1)Nc1cc(F)ccc1F | / | / | 14% | 2% | /
Cc1cc(C)nc(SCc2nc3ccccc3n2C)n1 | ? | 6% | 33% | -16% | -16%
Cc1ccc(-c2ccc(/C=N\NC(=O)c3cc4c(ccc5ccccc54)o3)o2)cc1[N+](=O)[O-] | -16% | -13% | 32% | 0% | -19%
Cc1ccccc1NC(=S)N(CCN1CCCCCC1)Cc1cccs1 | ? | 5% | ? | -29% | 10µM*
CC[C@H](C)[C@H](NC(=O)[C@H](Cc1ccc(O)cc1)NC(=O)[C@H](Cc1cnc[nH]1)NC(=O)[C@H](CCCNC(=N)N)NC(=O)[C@H](CC(C)C)NC(=O)[C@H](C)NC(=O)[C@H](CO)NC(=O)[C@H](Cc1ccc(O)cc1)NC(=O)[C@H](Cc1ccc(O)cc1)NC(=O)[C@H](CCCNC(=N)N)NC(=O)[C@H](C)NC(=O)[C@H](CCSC)NC(=O)[C@H](CC(=O)O)NC(=O)[C@H](CCC(=O)O)NC(=O)[C@H](C)NC(=O)[C@@H]1CCCN1)C(=O)N[C@@H](CC(N)=O)C(=O)N[C@@H](CC(C)C)C(=O)N[C@H](C(=O)N[C@H](C(=O)N[C@@H](CCCNC(=N)N)C(=O)N[C@@H](CCC(N)=O)C(=O)N[C@@H](CCCNC(=N)N)C(=O)N[C@@H](Cc1ccc(O)cc1)C(N)=O)[C@@H](C)O)[C@@H](C)CC | -5% | / | / | / | -3%
S=c1[nH]nc(Cc2cccs2)n1-c1ccccc1 | ? | -2% | 1% | -5% | 11µM*
CN(C)c1ccc(/C=C2/SC(=O)N(CCN=C3NS(=O)(=O)c4ccccc43)C2=O)cc1 | 5% | 1% | 15% | -9% | 13%
CCN1CCN(c2ccc(NC(=O)c3ccc([N+](=O)[O-])o3)cc2Cl)CC1 | 4%[10 µM] | -3% | 6% | 5.6µM* | -33%
Cc1ccc(NC(=O)C2CCCN(S(=O)(=O)c3cccc4nsnc34)C2)cc1C (configuration not stated) | / | -3% | -20% | 2% | /
Cc1cc(C)c2ccc(/C=N/O)nc2c1O | 6.3µM* | 6% | ? | ? | 3.2µM*
Cc1cccc2cc(C#N)c(NCCNC(=S)NCCCN3CCOCC3)nc12 | -2%[0.365 µM] | 7% | -19% | 14% | 4µM*
CC(C)N(C(=S)Nc1cc(S(=O)(=O)N2CCOCC2)ccc1Cl)c1ccccc1 | -4% | 2% | -2% | 8% | 2%
CC[C@H](C)[C@H](NC(=O)[C@@H]1CCCN1C(=O)[C@H](Cc1cnc[nH]1)NC(=O)[C@@H](NC(=O)[C@H](Cc1ccc(O)cc1)NC(=O)[C@@H](NC(=O)[C@H](CCCN=C(N)N)NC(=O)CNC)C(C)C)[C@@H](C)CC)C(=O)O | 1% | / | / | / | -2%
Cc1nc2ccccc2n1CC(=O)NC1CCCCCC1 | 20µM* | -5% | -23% | -6% | 35%
CC(=O)c1ccc(NC(=S)NCCc2ccccn2)cc1 | -23% | -5% | 19% | -2% | ?
O=C1C=CC(=C(c2ccc(O)cc2)c2ccc(O)cc2)C=C1 | ? | -6% | 5.6µM* | 8.9µM* | ?
COc1ccc(-c2n[nH]c(=S)n2Cc2ccccc2)cc1 | 7.1µM* | -9% | -17% | 22% | 7.9µM*
CCN(c1ccccc1)S(=O)(=O)c1ccc(C(=O)Nc2cccc(C)n2)cc1 | / | -3% | ? | 1% | /
COc1cccc(C2=NN(C(=O)C3CC3)C(O)(C(F)(F)F)C2)c1 (configuration not stated) | / | 4% | -4% | 2% | /
